Vc quorum ag-1: induces V. cholerae light production without autoinducers. activation, % at 18.7 µM. V. cholerae BH1578 lux reporter, luminescence, 6 h. hit rate 0.16% among 350,000; in the data active = activation mostly above about 9.7%, no sharp cut-off; inconclusive = no clear call, values can overlap the other calls; inactive = mostly below about 3.7%
BoNT-F LC inh: inhibitors of Botulinum neurotoxin F light chain protease; Multiplex microsphere protease cleavage assay, flow cytometry; inhibition, % at 10 µM; hit rate 0.22% among 360,000; AID 588497; in the data active = inhibition above about 35%, passing the limit was not always enough; inconclusive = no clear call, values can overlap the other calls
Anthrax LF prot: inhibitors of Bacillus anthracis lethal factor protease; inhibition, % at 10 µM; hit rate 0.12% among 360,000; multiplex microsphere protease cleavage assay, LF; AID 588501; P15917
BoNT-A LC inh2: blocks Botulinum neurotoxin A light chain protease; multiplex microsphere protease substrate cleavage, flow cytometry; inhibition, % at 10 µM; hit rate 0.17% among 360,000
Bead autofluor: compound fluorescence in toxin protease inhibitor counterscreen; compound autofluorescence counterscreen, microsphere flow cytometry; active compounds read high; fluorescence intensity (test concentration not listed); hit rate 3.1% among 360,000; AID 624483; in the data active = fluorescence intensity above about 16000; inconclusive = no clear call, values can overlap the other calls
Vc quorum ag-2: induces V. cholerae light production without autoinducers | V. cholerae BH1578 lux reporter, luminescence, 6 h | 620 tested, under 10 active | shares compounds with Vc quorum ag-1 | AID 602243 | activation, % at 50 µM; call rule not given here
HeLa tox: kills HeLa cells within 24 hours. 25 tested, under 10 active. HeLa viability, CellTiter-Glo ATP luminescence. shares compounds with Vc quorum ag-1. activity change, negative = cytotoxicity, % at 35 µM;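 active = signal drop with fitted half-maximal concentration at or below twice the highest valid dose; inconclusive = flat curve with 30 to 70% loss, or poor fit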
Numbers stand for hits; . = inactive; ? = inconclusive; / = not tested or not shown. Hits are enriched below; roughly 3.5% of the tested compounds scored in any of these assays. Rule as the data show it, unless noted: active = inhibition above about 30%; inconclusive = no clear call, values can overlap the other calls; inactive = below that.

SMILES	Vc quorum ag-1	BoNT-F LC inh	Anthrax LF prot	BoNT-A LC inh2	Bead autofluor	Vc quorum ag-2	others
COc1ccc(NC(=O)C(=O)NCC2CCCN2S(=O)(=O)c2ccc(C)cc2)cc1 (stereo not drawn)	.	.	.	.	.	.
Cn1c(CCNC(=O)c2ccco2)nc2cc(NC(=O)NC3CCCCC3)ccc21	7.6	.	.	.	.	.
COC(=O)c1cccc(S(=O)(=O)N2CCC(C)CC2)c1	.	.	.	.	.	/
CCOc1ccccc1Nc1nc2ccccc2n2cnnc12	.	.	.	.	.	/
O=C(Cc1ccc(-c2ccccc2)cc1)NC1CCCC1	/	.	.	.	.	/	HeLa tox=.
CC(C)N1CCc2c(sc(NC(=O)c3ccc4ccccc4c3)c2C(N)=O)C1	138	.	.	.	.	.
Cc1cc(COc2ccccc2O)on1	.	.	.	.	.	.
c1cncc(Nc2nc(-c3cccnc3)cs2)c1	.	.	.	.	.	/
O=C(c1ccc2c(c1)OCO2)N(Cc1ccco1)C1(C(=O)NC2CCCCC2)CCCCC1	17	.	.	.	.	.
Cc1c(-n2c(SCC(=O)O)nnc2-c2ccccc2Br)c(=O)n(-c2ccccc2)n1C	.	.	.	.	.	/
CCOC(=O)Cc1nn[nH]n1	.	.	.	.	.	/
CCCCN(C(=O)c1cc2c(s1)CCC2)c1c(N)n(CCCC)c(=O)[nH]c1=O	.	.	.	.	.	/
COc1ccc2nc(SC(C)C(=O)NCC(=O)Nc3ccc(F)c(F)c3F)[nH]c2c1 (stereo not drawn)	.	.	.	.	.	.
CC(C)N(C(=O)[C@H]1CC(CC(=O)NCc2cccc(C(F)(F)F)c2)C(=O)N2CCc3c([nH]c4ccccc34)[C@]12C)C(C)C (stereo partly drawn)	.	.	.	.	.	/
Cc1ccc(C(=O)Nc2ccccc2C(=O)N2CCCC(C)C2)cc1 (stereo not drawn)	.	.	.	.	.	/
O=C(COC(=O)/C=C/c1ccccc1)NC1CCCCC1	.	.	.	.	.	/
CC(=O)Nc1ccc(S(=O)(=O)NNC(=O)c2cccc(Cl)c2)cc1	.	.	.	.	.	/
N#C/C(=C\c1ccccc1O)C(=O)Nc1ccccn1	.	.	.	.	.	/
Cn1cnnc1SCCOc1ccc(Cl)cc1	132	.	.	.	.	.
Cc1ccc(S(=O)(=O)Nc2cc(C(=O)NCCN(C)C)ccc2N2CCCCC2)cc1	17	.	.	.	.	.
O=C(COC(=O)/C=C/c1ccc(OC(F)F)cc1)NC1CCCCCC1	9.5	.	.	.	.	.
CSc1ccc(C#N)cc1NC(=O)c1ccc(Cl)cc1Cl	186	.	.	.	.	.
C=CCOC(=O)C1=C[C@H](c2ccc(Br)cc2)C[C@H](OCc2ccc(CO)cc2)O1	.	.	.	.	.	/
CCOc1cc(CNCC2CCCN2CC)cc(Cl)c1OC (stereo not drawn)	.	.	.	.	.	/
COc1ccccc1N1CCN(CCCOc2ccc(F)cc2)CC1	.	.	.	.	.	.
SMILES	Vc quorum ag-1	BoNT-F LC inh	Anthrax LF prot	BoNT-A LC inh2	Bead autofluor	Vc quorum ag-2	others
O=C(Nc1ccc(C(F)(F)F)cc1)c1ccccc1-n1cnnn1	.	.	.	.	.	/
O=C(COC(=O)/C=C/c1ccccc1)NC1CCCC1	529	.	.	.	.	.
CCN1C(=O)c2ccc(C(=O)Nc3nccs3)cc2C1=O	.	/	/	/	/	/
Cn1nnnc1SCC(=O)Nc1ccc(S(=O)(=O)N2CCOCC2)cc1	.	.	.	.	.	/
Cc1cc(=O)[nH]c(CN2CCC(c3ccccc3)CC2)n1	/	.	.	.	.	.
Cc1ccc(SCc2nc(-c3cccnc3)no2)cc1	21	.	.	.	.	.
COc1ccccc1NC(=O)COC(=O)c1cc2ccccc2s1	/	/	/	/	/	/	HeLa tox=.
COc1ccc(CCNC(=O)C(=O)NCC2CCCN2S(=O)(=O)c2ccc(OC)cc2)cc1 (stereo not drawn)	29	.	.	.	.	.
COc1ccccc1NC(=O)COC(=O)c1ccc(C)cc1	/	/	/	/	/	/	HeLa tox=.
NC(=O)CSc1nnc(NC(=O)c2cccc(S(=O)(=O)N3CCCCC3)c2)s1	.	.	.	.	.	/
COc1cccc(-c2nc(OC(C)C)c3ccccc3n2)c1	25	.	.	.	.	.
CCN(CC)C(=O)c1sc(NC(=O)Cc2ccc(OC)cc2)c(C#N)c1C	17	.	.	.	?	.
COc1ccc(Cl)cc1NC(=O)COC(=O)c1ccc(C)o1	/	.	.	.	.	.	HeLa tox=.
C=CCN1C(=O)C(CC(=O)NCC)SC1=Nc1ccccc1CC (stereo not drawn)	.	.	.	.	.	/
Cc1noc(C)c1NC(=O)Nc1ccc2c(c1)C(=O)N([C@@H](C)CO)C[C@@H](C)[C@@H](CN(C)Cc1ccc3c(c1)OCO3)O2	.	.	.	.	.	/

Screening data from PubChem.
